# Reference: paper PMC7862700, “An all-to-all approach to the identification of sequence-specific readers for epigenetic DNA modifications on cytosine”
# Key:
# Experiment in all cases: DAPPL (digital affinity profiling via proximity ligation, sequencing); 10 mM Tris-HCl pH 7.5, 50 mM NaCl, 1 mM DTT, 4% glycerol, room temperature, 30 min; GST-TFs on glutathione beads, 16-mer random dsDNA library, 0.1% formaldehyde crosslink after washing; high values mean tight binding
# FEV = target: T1, FEV (Homo sapiens, UniProt Q99581 1-238); settings: protein: recombinant; tags: N-terminal GST; dsDNA, one strand shown
# T1 sequence: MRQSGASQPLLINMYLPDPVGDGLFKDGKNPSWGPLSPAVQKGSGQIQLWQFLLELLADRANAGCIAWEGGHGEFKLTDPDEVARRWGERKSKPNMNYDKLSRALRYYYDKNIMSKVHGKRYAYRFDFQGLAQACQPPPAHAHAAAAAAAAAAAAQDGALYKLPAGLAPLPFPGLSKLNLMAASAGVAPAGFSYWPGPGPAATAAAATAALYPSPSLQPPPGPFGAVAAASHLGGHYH
# Procedure, shortened: (§1)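 Each value of binding signal is a hexamer's read frequency for a factor divided by the same hexamer's frequency in the tag-only sample. Barcoded, bead-captured GST fusions of human transcription factors made in yeast were pooled with that sample and incubated with 200 nmole of a random double-stranded 16-mer DNA library in Tris/NaCl/DTT/glycerol buffer at room temperature for 30 min. Washing, 0.1% formaldehyde crosslinking, proximity ligation, PCR and Illumina NextSeq500 sequencing followed.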
# ETV5 = ETV5 (Homo sapiens, UniProt P41161 1-510); settings: protein: recombinant; tags: N-terminal GST; dsDNA, one strand shown
# Chain of ETV5 (P41161 whole entry): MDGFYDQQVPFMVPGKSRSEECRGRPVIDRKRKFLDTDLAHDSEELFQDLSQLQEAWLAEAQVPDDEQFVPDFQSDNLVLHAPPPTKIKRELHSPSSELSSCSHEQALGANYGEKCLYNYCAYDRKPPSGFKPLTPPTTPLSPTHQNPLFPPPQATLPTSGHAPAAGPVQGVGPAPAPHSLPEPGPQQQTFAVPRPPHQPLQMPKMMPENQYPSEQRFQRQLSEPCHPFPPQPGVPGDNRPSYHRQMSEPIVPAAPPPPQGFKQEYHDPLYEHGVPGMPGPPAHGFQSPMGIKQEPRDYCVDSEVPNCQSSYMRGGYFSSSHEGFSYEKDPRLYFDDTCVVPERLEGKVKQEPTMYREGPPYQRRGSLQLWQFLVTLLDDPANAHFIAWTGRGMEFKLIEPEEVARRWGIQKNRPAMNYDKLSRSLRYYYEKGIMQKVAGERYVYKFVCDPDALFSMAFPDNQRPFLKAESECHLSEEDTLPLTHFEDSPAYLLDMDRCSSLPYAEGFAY
# Procedure, shortened: as §1
# HSF1 = HSF1 (Homo sapiens, UniProt Q00613 1-529); settings: protein: recombinant; tags: N-terminal GST; chain copies: 3; dsDNA, one strand shown
# Chain of HSF1 (Q00613 whole entry): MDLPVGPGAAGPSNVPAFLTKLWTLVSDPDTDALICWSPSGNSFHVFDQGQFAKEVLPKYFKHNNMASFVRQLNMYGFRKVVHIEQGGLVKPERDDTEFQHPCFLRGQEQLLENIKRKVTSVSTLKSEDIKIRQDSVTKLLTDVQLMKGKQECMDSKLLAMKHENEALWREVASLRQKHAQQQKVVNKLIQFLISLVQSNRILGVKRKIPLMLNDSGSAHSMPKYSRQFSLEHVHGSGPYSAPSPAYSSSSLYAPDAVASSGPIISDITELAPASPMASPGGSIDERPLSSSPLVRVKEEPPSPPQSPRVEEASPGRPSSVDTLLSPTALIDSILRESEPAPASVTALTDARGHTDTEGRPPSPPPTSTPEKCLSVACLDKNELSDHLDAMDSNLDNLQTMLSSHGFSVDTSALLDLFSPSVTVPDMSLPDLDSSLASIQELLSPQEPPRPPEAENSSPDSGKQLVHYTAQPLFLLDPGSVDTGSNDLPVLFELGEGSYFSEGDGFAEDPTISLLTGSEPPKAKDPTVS
# Procedure, shortened: as §1
# SPIC = target: T2, SPIC (Homo sapiens, UniProt Q8N5J4 1-248); settings: protein: recombinant; tags: N-terminal GST; dsDNA, one strand shown
# T2 sequence: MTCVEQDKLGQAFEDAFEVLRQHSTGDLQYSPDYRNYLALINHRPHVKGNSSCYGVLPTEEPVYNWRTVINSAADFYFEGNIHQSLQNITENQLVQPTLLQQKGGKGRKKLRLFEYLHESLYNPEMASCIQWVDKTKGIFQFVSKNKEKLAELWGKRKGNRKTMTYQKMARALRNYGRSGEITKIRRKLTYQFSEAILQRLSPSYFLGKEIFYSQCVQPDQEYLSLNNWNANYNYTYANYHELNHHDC
# Procedure, shortened: as §1
# ELF4 = ELF4 (Homo sapiens, UniProt Q99607 1-663); settings: protein: recombinant; tags: N-terminal GST; dsDNA, one strand shown
# Chain of ELF4 (Q99607 whole entry): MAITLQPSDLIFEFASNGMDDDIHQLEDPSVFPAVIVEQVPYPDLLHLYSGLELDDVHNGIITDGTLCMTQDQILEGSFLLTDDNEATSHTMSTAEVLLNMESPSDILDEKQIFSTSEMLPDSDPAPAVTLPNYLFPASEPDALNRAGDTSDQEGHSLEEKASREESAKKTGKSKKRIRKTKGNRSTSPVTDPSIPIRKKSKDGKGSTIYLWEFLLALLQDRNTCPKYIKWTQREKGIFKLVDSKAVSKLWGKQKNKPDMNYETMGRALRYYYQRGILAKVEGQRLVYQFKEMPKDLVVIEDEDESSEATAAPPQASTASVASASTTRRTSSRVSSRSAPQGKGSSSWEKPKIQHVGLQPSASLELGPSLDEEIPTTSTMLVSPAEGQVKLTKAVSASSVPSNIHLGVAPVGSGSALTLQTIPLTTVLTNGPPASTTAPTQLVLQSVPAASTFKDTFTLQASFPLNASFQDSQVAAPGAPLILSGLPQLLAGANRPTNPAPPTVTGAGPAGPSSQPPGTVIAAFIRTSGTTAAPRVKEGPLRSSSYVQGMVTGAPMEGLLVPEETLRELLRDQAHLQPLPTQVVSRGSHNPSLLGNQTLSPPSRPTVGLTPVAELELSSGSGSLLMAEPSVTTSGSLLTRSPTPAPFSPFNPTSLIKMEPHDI
# Procedure, shortened: as §1
# ELK4 = target: T3, ELK4 (Homo sapiens, UniProt P28324-2 1-405); settings: protein: recombinant; tags: N-terminal GST; dsDNA, one strand shown
# T3 sequence: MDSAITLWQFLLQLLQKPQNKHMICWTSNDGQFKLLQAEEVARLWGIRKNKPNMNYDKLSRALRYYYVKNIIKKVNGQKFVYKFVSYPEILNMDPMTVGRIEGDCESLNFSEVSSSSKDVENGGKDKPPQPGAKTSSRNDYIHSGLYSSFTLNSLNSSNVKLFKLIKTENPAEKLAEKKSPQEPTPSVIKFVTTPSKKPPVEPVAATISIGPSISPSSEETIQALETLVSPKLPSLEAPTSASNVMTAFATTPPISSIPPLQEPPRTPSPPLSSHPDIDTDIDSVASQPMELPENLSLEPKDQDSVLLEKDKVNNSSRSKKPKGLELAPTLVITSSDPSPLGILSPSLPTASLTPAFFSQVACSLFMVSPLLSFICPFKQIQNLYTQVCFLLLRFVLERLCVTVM
# Procedure, shortened: as §1
# ETV2 = target: T4, ETV2 (Homo sapiens, UniProt O00321 1-342); settings: protein: recombinant; tags: N-terminal GST; dsDNA, one strand shown
# T4 sequence: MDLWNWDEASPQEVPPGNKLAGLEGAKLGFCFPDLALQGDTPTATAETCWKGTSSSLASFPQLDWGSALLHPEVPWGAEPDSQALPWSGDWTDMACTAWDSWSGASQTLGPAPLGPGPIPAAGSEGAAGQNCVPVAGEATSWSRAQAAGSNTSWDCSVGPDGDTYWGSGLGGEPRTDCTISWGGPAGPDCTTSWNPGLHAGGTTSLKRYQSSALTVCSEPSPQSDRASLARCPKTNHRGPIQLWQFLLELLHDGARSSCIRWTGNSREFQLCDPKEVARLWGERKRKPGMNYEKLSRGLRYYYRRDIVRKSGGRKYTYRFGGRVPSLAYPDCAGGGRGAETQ
# Procedure, shortened: as §1
# ELF3 = target: T5, ELF3 (Homo sapiens, UniProt P78545 1-371); settings: protein: recombinant; tags: N-terminal GST; dsDNA, one strand shown
# T5 sequence: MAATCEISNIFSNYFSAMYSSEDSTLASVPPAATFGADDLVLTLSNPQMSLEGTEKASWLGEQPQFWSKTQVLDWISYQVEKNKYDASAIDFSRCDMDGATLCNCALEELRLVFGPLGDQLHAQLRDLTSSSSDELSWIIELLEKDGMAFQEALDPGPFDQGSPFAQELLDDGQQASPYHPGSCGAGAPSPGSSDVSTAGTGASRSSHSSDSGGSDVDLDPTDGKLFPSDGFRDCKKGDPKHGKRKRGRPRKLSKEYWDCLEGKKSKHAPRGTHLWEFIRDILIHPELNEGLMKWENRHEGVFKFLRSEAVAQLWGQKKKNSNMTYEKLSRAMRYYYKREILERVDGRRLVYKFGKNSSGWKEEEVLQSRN
# Procedure, shortened: as §1
# CRX = CRX (Homo sapiens, UniProt O43186 1-299); settings: protein: recombinant; tags: N-terminal GST; dsDNA, one strand shown
# Chain of CRX (O43186 whole entry): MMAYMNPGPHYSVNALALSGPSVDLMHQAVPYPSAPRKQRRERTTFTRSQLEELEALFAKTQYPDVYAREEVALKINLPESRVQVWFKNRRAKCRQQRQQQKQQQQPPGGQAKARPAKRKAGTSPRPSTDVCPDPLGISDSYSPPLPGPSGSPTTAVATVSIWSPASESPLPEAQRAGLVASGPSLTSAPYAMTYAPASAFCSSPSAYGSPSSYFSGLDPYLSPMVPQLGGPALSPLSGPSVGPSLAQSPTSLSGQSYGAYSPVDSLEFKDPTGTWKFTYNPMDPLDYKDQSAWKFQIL
# Procedure, shortened: as §1
# ETV1 = ETV1 (Homo sapiens, UniProt P50549 1-477); settings: protein: recombinant; tags: N-terminal GST; dsDNA, one strand shown
# Chain of ETV1 (P50549 whole entry): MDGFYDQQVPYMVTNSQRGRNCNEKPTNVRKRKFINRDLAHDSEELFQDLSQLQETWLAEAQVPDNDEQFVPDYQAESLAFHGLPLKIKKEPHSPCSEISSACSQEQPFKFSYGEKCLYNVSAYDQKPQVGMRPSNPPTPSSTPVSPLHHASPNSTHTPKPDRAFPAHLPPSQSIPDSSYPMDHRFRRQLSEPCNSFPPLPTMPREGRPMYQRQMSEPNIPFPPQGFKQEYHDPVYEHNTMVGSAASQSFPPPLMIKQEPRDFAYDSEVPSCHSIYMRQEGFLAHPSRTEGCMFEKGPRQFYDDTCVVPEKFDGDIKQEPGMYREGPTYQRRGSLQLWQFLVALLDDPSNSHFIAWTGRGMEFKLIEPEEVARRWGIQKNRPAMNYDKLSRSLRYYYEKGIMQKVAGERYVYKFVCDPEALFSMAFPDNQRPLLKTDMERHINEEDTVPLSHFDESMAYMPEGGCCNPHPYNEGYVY
# Procedure, shortened: as §1
# ERF = target: T6, ERF (Homo sapiens, UniProt P50548 1-548); settings: protein: recombinant; tags: N-terminal GST; dsDNA, one strand shown
# T6 sequence: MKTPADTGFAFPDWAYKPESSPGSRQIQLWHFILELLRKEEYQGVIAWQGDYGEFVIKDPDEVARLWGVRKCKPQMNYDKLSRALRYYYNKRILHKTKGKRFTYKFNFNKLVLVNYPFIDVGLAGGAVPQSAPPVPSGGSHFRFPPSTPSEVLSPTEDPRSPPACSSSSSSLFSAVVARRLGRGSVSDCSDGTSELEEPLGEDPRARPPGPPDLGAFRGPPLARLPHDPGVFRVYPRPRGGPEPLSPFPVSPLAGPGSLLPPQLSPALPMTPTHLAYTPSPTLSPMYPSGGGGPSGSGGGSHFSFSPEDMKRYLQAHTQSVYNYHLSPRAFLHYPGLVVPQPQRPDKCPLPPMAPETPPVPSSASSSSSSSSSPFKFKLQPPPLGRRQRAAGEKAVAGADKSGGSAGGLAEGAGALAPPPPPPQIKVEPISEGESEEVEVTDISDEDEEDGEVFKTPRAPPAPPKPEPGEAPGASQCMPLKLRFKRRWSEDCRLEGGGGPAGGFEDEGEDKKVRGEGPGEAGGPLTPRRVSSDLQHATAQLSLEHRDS
# Procedure, shortened: as §1
# ETV3L = target: T7, ETV3L (Homo sapiens, UniProt Q6ZN32 1-361); settings: protein: recombinant; tags: N-terminal GST; dsDNA, one strand shown
# T7 sequence: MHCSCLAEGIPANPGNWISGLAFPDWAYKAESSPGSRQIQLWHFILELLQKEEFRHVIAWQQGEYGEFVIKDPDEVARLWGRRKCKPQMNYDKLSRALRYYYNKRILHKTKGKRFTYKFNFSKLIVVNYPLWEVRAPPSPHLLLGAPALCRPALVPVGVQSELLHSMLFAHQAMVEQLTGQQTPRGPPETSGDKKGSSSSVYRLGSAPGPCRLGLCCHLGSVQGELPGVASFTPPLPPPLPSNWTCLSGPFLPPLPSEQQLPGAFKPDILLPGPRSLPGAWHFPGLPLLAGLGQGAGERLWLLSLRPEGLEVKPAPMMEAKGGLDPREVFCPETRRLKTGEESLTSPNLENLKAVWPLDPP
# Procedure, shortened: as §1
# ETS2 = target: T8, ETS2 (Homo sapiens, UniProt P15036 1-469); settings: protein: recombinant; tags: N-terminal GST; dsDNA, one strand shown
# T8 sequence: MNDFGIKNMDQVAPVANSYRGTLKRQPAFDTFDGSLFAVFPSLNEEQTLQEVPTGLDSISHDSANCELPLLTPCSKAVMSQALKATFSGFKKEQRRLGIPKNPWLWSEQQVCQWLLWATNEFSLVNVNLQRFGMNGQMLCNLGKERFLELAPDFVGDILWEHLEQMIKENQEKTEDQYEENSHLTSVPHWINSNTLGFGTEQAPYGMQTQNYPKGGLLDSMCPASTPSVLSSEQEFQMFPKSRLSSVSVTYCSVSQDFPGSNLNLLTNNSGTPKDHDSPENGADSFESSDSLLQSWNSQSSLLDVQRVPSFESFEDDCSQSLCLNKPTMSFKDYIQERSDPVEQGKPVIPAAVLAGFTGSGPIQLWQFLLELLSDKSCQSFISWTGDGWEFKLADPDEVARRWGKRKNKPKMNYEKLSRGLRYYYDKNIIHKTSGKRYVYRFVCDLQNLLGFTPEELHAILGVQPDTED
# Procedure, shortened: as §1
# SPDEF = target: T9, SPDEF (Homo sapiens, UniProt O95238 1-335); settings: protein: recombinant; tags: N-terminal GST; dsDNA, one strand shown
# T9 sequence: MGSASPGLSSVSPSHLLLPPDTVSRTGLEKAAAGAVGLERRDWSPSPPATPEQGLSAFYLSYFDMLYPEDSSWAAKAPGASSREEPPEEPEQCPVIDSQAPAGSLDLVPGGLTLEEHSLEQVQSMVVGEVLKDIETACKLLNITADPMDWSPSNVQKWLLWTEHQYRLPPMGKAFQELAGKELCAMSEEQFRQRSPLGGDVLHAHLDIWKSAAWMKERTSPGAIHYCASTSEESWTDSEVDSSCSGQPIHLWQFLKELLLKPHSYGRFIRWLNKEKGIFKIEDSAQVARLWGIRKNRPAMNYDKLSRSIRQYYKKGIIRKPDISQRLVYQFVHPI
# Procedure, shortened: as §1
# ETV7 = target: T10, ETV7 (Homo sapiens, UniProt Q9Y603 1-341); settings: protein: recombinant; tags: N-terminal GST; dsDNA, one strand shown
# T10 sequence: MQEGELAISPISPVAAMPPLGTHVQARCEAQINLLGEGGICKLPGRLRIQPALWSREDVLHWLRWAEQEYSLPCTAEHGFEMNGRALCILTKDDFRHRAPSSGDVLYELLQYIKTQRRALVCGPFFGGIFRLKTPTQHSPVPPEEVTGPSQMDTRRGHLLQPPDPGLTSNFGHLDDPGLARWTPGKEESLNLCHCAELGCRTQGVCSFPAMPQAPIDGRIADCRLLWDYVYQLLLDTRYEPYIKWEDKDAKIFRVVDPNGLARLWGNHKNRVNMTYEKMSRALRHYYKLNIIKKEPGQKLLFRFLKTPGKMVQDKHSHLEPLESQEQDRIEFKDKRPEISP
# Procedure, shortened: as §1
# ELF5 = target: T11, ELF5 (Homo sapiens, UniProt Q9UKW6-2 1-255); settings: protein: recombinant; tags: N-terminal GST; dsDNA, one strand shown
# T11 sequence: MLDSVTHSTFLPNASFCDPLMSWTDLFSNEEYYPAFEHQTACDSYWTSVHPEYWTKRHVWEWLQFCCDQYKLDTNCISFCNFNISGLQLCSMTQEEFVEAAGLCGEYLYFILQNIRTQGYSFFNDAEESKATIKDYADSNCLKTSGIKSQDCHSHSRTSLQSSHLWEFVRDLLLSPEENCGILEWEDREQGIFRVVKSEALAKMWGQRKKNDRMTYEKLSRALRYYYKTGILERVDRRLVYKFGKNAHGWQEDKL
# Procedure, shortened: as §1
# ETV3 = target: T12, ETV3 (Homo sapiens, UniProt P41162-2 1-143); settings: protein: recombinant; tags: N-terminal GST; dsDNA, one strand shown
# T12 sequence: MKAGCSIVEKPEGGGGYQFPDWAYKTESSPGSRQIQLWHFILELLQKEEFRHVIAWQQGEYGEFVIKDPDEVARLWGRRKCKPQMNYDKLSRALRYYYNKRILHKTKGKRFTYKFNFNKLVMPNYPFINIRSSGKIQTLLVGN
# Procedure, shortened: as §1
# ETV6 = ETV6 (Homo sapiens, UniProt P41212 1-452); settings: protein: recombinant; tags: N-terminal GST; dsDNA, one strand shown
# Chain of ETV6 (P41212 whole entry): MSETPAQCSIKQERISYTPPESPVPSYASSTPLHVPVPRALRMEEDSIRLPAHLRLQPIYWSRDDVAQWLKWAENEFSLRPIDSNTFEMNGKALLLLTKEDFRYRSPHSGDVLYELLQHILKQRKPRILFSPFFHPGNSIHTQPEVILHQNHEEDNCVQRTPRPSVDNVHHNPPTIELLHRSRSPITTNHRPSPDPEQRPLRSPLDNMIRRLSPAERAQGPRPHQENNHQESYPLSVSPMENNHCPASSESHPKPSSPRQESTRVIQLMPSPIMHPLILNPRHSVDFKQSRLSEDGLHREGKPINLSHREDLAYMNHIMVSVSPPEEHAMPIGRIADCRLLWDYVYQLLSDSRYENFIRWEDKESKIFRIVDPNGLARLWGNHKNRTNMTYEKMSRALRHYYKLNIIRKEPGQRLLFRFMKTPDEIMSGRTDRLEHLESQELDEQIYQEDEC
# Procedure, shortened: as §1
sequence,measurement,setting,value
GAACAA,binding signal,FEV,"1.11 fold enrichment (6-mer frequency, TF over GST control)"
same,binding signal,ETV5,"1.18 fold enrichment (6-mer frequency, TF over GST control)"
same,binding signal,HSF1,"1.5 fold enrichment (6-mer frequency, TF over GST control)"
same,binding signal,SPIC,"1.23 fold enrichment (6-mer frequency, TF over GST control)"
same,binding signal,ELF4,"1.2 fold enrichment (6-mer frequency, TF over GST control)"
same,binding signal,ELK4,"1.16 fold enrichment (6-mer frequency, TF over GST control)"
same,binding signal,ETV2,"1.28 fold enrichment (6-mer frequency, TF over GST control)"
same,binding signal,ELF3,"1.22 fold enrichment (6-mer frequency, TF over GST control)"
same,binding signal,CRX,"1.06 fold enrichment (6-mer frequency, TF over GST control)"
same,binding signal,ETV1,"1.21 fold enrichment (6-mer frequency, TF over GST control)"
same,binding signal,ERF,"1.24 fold enrichment (6-mer frequency, TF over GST control)"
same,binding signal,ETV3L,"1.2 fold enrichment (6-mer frequency, TF over GST control)"
same,binding signal,ETS2,"1.22 fold enrichment (6-mer frequency, TF over GST control)"
same,binding signal,SPDEF,"1.14 fold enrichment (6-mer frequency, TF over GST control)"
same,binding signal,ETV7,"1.17 fold enrichment (6-mer frequency, TF over GST control)"
same,binding signal,ELF5,"1.23 fold enrichment (6-mer frequency, TF over GST control)"
same,binding signal,ETV3,"1.18 fold enrichment (6-mer frequency, TF over GST control)"
same,binding signal,ETV6,"1.25 fold enrichment (6-mer frequency, TF over GST control)"
